Experimental data reported in PubChem BioAssay AID652039 (The Scripps Research Institute Molecular Screening Center, 2013).
Hit rate of the full screen: of about 370,000 compounds, about 3,300 (0.89%) were called active. This is one part of a sample in which actives are shown more often than they occur. A number with no mark means an inactive call.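 How the source made its calls: active means activation above the mean of all tested compounds plus 3 SD, computed per campaign excluding outliers beyond control limits (cut at about 13% in these data); inactive means the rest.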

These molecules were tested against Kallikrein-7 (Homo sapiens) (UniProt P49862) (assay: proKLK7 zymogen activators, primary screen, biochemical, fluorescence intensity (AID 652039)). Settings: purified proKLK7, EDANS-DABCYL substrate fluorescence; at 7 µM; active compounds read high.
Chain of Kallikrein-7 (Homo sapiens) (P49862 whole entry, looked up): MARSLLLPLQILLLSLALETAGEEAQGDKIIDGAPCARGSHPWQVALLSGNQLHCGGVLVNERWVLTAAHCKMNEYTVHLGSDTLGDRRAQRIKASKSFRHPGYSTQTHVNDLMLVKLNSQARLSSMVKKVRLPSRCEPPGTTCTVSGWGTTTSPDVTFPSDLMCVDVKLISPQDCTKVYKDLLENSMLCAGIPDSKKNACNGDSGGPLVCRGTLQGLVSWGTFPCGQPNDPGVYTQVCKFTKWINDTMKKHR

With CCOc1ccc(-c2cc(C)[n+](CCN(CC)CC)c(-c3ccc(OCC)cc3)c2)cc1 the activation was 44.7% (active).
In the case of COC(=O)COc1cc(C)cc2oc(=O)c3c(c12)CCCC3, the activation is reported as 14.7% (active).
CCOC(=O)c1c(N)n(CCN2CCOCC2)c2nc3ccccc3nc12 was tested, and the activation was 27.2% (active).
With COc1cccc(-c2nc3ccc(N4CCN(C)CC4)cc3[nH]2)c1 the activation was 68.7% (active).
In the case of Cc1nc2ccc(N3CCN(C)CC3)cc2nc1C, the activation is reported as 83.6% (active).

Point of comparison: c1ccc(CCN2CCC3(CC2)OCCO3)cc1, activation 0.24%. Against it:
- COc1ccc(-c2nn(CCC#N)cc2C(=O)O)cc1 — lower, -0.57%
- COc1cc(OC)cc(C(=O)NCCN2CCC3(CC2)C(=O)NCN3c2ccccc2)c1 — lower, 0.06%
- CS(=O)(=O)N1CCC2CCNC2C1 (stereo not given) — lower, -0.49%
- COc1ccccc1C1=NCc2nnc(CSC)n2-c2ccc(Cl)cc21 — lower, -0.06%
- Cc1cc(OCc2cc(C(=O)O)oc2C)c2c3c(c(=O)oc2c1)CCCC3 — higher, 9.69%
- Brc1ccc2c(c1)CNCc1cnnn1-2 — higher, 0.31%
- CCN(CC)C(=O)[C@@H]1C=C2c3cccc4[nH]c(Br)c(c34)C[C@H]2N(C)C1 — lower, -1.09%
- Cc1cc(N2CCNC[C@@H]2C)ccc1N1CC[C@H](O)C1 — higher, 1.32%
- COc1cc(Cn2c(N)c(C(=O)NCc3ccco3)c3nc4ccccc4nc32)cc(OC)c1OC — lower, -1.84%
- O=C(OCCN1CCOCC1)C1(c2ccccc2)CCCC1 — lower, 0.22%
- COc1ccc2c(c1)[C@@]13CCCCC1[C@@H](C2)NCC3 (stereo not given in full) — lower, 0.08%
- O=S(=O)(c1ccccc1)N1CCC2CCNC2C1 (stereo not given) — lower, -0.08%
- C[C@H]1CN([C@@H](C)CO)C(=O)CCCn2nncc2CO[C@H]1CN(C)C(=O)Oc1ccccc1 — lower, -0.02%
- Clc1ccc([C@@H]2CC3CCC2N3)cn1 (stereo not given in full) — higher, 0.62%
- CCC(C)NC1(c2ccccc2)CCCCC1 (stereo not given) — lower, 0.13%
- COc1ccc(C(=O)CC2C(=O)N(C)C(=O)N(C)C2=O)cc1 — lower, -0.07%
- Cc1ccccc1CCC[C@@H](CC1CCCCC1)CN(C)C(=O)Oc1ccccc1 — higher, 0.38%
- COP(=O)(Sc1ccccc1)C(Cc1ccccc1)NC(=O)OCc1ccccc1 (stereo not given) — lower, 0.08%
- c1ccc2sc(C3CCCNC3)nc2c1 (stereo not given) — higher, 0.61%
